# Compound activity deposited in PubChem BioAssay by National Center for Advancing Translational Sciences (NCATS).
# The list is not random: actives were taken first. Their share in the collection is about 19%.
# HT1080NT lethal – kills 2HG-producing HT-1080-NT fibrosarcoma cells; Potency, µM (doses to about 46.1 µM), for the others: at the top dose activity, negative = less viability, usual class: cytotoxic; HT-1080-NT fibrosarcoma viability, CellTiter-Glo ATP luminescence, 48 h; 1.6% of 360,000 active;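 note: NT is the 2HG producing partner of a matched IDH1 knockdown line; 0% = DMSO-treated cells and -100% = media-only wells without cells; nearly all actives have a fitted effect of over 55% in size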
#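 HT-1080-NT; 750 cells/well; 5% FBS RPMI; 48 h compound, 37 degrees C; CellTiter-Glo luminescence; curve fitting and curve-class assignment.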
# HT1080 IDH1KD tx – toxicity to HT-1080 IDH1 knockdown cells (counter line). HT-1080 IDH1 knockdown viability, ATP luminescence, 48 h. Potency, µM (series often up to 46.1 µM), for the others: top-dose activity, negative = toxicity, actives largely listed as cytotoxic. 2% of 360,000 active;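 note: 0% = DMSO wells and -100% = cell-free medium wells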
#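 After a 2 h attachment period, IDH1KD HT-1080 cells took pin-transferred compound for 48 h at 37 °C; ATP-based luminescence after 10 min room-temperature reagent incubation reported viability.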
# TDP1 cell CPT – DT40-hTDP1 cell growth loss with CPT | Potency, µM (top dose mostly 46.2 µM), without a hit: at the highest dose activity change, negative = growth inhibition, actives largely listed as inhibitors | 12% of 420,000 active | chicken DT40 Tdp1-/-;hTDP1 cells + 20 nM CPT, ATP luminescence, 48 h; note: nearly all actives have a fitted effect of over 55% in size
#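 Chicken DT40 Tdp1-/- cells complemented with human TDP1, 400 cells/well, exposed to compounds plus 20 nM camptothecin for at least 48 h at 37 C; viability read as ATP content by CellTiter-Glo luminescence.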
# KB-V1 cytotox – kills drug-selected multidrug resistant KB-V1 cells. 3.4% of 400,000 active. Potency, µM (series often up to 46.1 µM), hits mostly cytotoxic. KB-V1 MDR cells viability, CellTiter-Glo, 72 h; note: nearly all actives have a fitted effect of over 60% in size
#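 Drug-selected KB-V1 cells, grown in DMEM lacking phenol red with 10% FBS, receive compound titrations; after three days at 37 degrees C, surviving cell ATP is quantified by CellTiter-Glo luminescence and responses normalized and curve-fitted.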
# KB-3-1 tox – KB-3-1 parental cell cytotoxicity | KB-3-1 viability, CellTiter-Glo ATP luminescence, 72 h | 1.4% of 400,000 active | AID 1347075 | Potency, µM (highest dose often 46.1 µM), hits mostly cytotoxic; note: nearly all actives have a fitted effect of over 60% in size
#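 Cytotoxicity in the drug-sensitive parental line KB-3-1 was scored as loss of CellTiter-Glo luminescence following 72 h incubation with compound. Values come from curve fitting of normalized concentration-response data.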
# DT40 TDP1 no CPT – qHTS for Inhibitors of human tyrosyl-DNA phosphodiesterase 1 (TDP1): qHTS in cells in absence of CPT; DT40 Tdp1-/- hTDP1 cells, no CPT, ATP luminescence, 48 h; Potency, µM (highest dose often 46.2 µM), without a hit: at the highest dose activity change, negative = growth inhibition, usual class: inhibitors; 15% of 420,000 active; note: nearly all actives have a fitted effect of over 55% in size
#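 Chicken DT40 Tdp1-/- cells complemented with human TDP1, screened without camptothecin (DMSO vehicle only), 400 cells/well. Compounds pin-transferred, cells incubated at 37 °C for at least 48 hr. Growth read as ATP-dependent luminescence (CellTiter-Glo, 30 min at RT).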
# * = called active by the depositor; i = inactive; u = inconclusive; x = no result shown; [ ] = another dose, or the depositor's remark. Calls come from the whole dose curve; as a rule, active = well fitted curve in the direction sought with a large enough effect; inconclusive = small, poorly fitted or top-dose-only effect, or another doubt; inactive = no such curve, though single readings can be large; an effect the other way counts as inactive or inconclusive. Unless noted, % is set by controls: 0 for no effect and ±100 for the full control effect; potency is the fitted concentration of half-maximal effect.
SMILES,HT1080NT lethal,HT1080 IDH1KD tx,TDP1 cell CPT,KB-V1 cytotox,KB-3-1 tox,DT40 TDP1 no CPT
CCN1C(=O)/C(=C\c2nc3ccccc3c(=O)n2-c2ccccc2)c2ccccc21,-9%,u,13µM*,u,u,8.2µM*
COC(=O)c1cccc(Nc2ncnc3sccc23)c1,-8%,-17%,21µM*,i,i,u
Cc1ccc(CN2CCN(/N=C/c3cc(Br)cc(Br)c3O)CC2)cc1,3%,0%,u,i,i,21µM*
Cc1ccc(CN2CCOCCS2(=O)=O)cc1,x,x,-25%,i,i,u
COc1ccccc1S(=O)(=O)Cc1ccc(C(=O)NCc2ccccc2)o1,16%,27%,-29%,i,i,11%
CCC(C)NCCCOc1ccc(Cl)cc1C(C)(C)C (configuration not stated),-8%,-16%,u,u,i,u
COCCN(C)Cc1nc(C(c2ccccc2)c2ccccc2)no1,3%,10%,-21%,i,i,0%
COc1ccc(NS(=O)(=O)c2ccc3c(c2)CCN3C(=O)C2CC2)cc1OC,x,x,8.2µM*,x,x,5.2µM*
Cc1oc(-c2ccccc2F)nc1CN1CCC(C(=O)NCc2cccnc2)CC1,-6%,2%,1%,i,i,2%
C=CCN(CC=C)Cc1c(O)ccc2c1oc(=O)c1ccccc12,1%,-2%,u,10µM*,i,-23%
Cc1ccc(NC(=O)c2ccc3c(c2)NC(=O)c2ccccc2S3)cc1,x,x,3.7µM*,9.2µM*,6.5µM*,2.6µM*
CCn1c(=O)cc(SCC(=O)Nc2ccc(Cl)cc2)c2ccccc21,-2%,-2%,20%,u,i,-17%
C=CCOc1ccc(CN(C)C(=O)c2ccc(CNS(=O)(=O)c3ccc(C)c(C)c3)cc2)cc1,u,u,u,u,13µM*,21µM*
O=C(Nc1sc2c(c1C(=O)Nc1ccccc1Cl)CCCC2)c1ccccc1F,x,x,-7%,i,i,-10%
Cc1ccc(C(=O)/C=C/c2cc(Br)cc(Br)c2O)o1,u,u,-21%,i,i,29µM*
Cc1ccccc1S(=O)(=O)NC(=O)C1(C)CCN1C(=O)C1CCCCC1 (configuration not stated),u,11%,1%,i,i,-3%
Cc1ccc(-c2cn3c(n2)sc2cc(C(=O)NCCC4=CCCCC4)ccc23)c(C)c1,x,x,16µM*,i,i,16µM*
CCn1c(SCc2ccc(F)cc2Cl)nnc1-c1nonc1NC(C)=O,x,x,16µM*,i,i,18µM*
O=C(CCC1N=C2c3ccccc3N=C(SCC(=O)Nc3ccccc3F)N2C1=O)NCc1ccco1 (configuration not stated),x,x,-2%,i,i,-12%
CCOC(=O)c1cc(S(=O)(=O)N2CCN(c3ccccc3OC)CC2)[nH]n1,x,x,-15%,i,i,-17%
CCc1noc(C)c1C(=O)Nc1nc2ccc(F)cc2s1,-10%,-14%,7%,i,i,-16%
CC1(C)NC(=O)N(CCOCCOc2ccc3ccccc3c2Br)C1=O,-16%,u,u,21µM*,i,u
Cc1c(C(=O)NCc2ccc3c(c2)OCCO3)sc(=O)n1Cc1ccccc1C#N,3%,15%,u,u,i,16µM*
Cc1ccc(C)c(CC(=O)N2CCCC(c3cc(C(=O)NCc4cccnc4)no3)C2)c1 (configuration not stated),u,3%,u,i,i,15µM*
OC(CN1CCOCC1)Cn1c2ccccc2c2ccccc21 (configuration not stated),-3%,6%,5%,i,i,u
SMILES,HT1080NT lethal,HT1080 IDH1KD tx,TDP1 cell CPT,KB-V1 cytotox,KB-3-1 tox,DT40 TDP1 no CPT
CCc1nc2ccccc2c(C(=O)NCc2ccccc2)c1C,1%,14%,-8%,i,i,-1%
CCOc1ccccc1CNC(=O)c1cnc2sc(N3CCOCC3)nn2c1=O,x,x,-1%,x,x,-13%
COC(=O)C1CCN(Cc2ccc3c(c2)CN(C(=O)C(C)N2CCOCC2)CCO3)CC1 (configuration not stated),x,x,14%,x,x,-1%
O=C(CNC(=O)c1ccco1)OCC(=O)c1ccc(Cl)cc1Cl,8%,1%,1%,i,i,4%
CCOc1ccc(NC(=S)NCC(c2cccnc2)N2CCOCC2)cc1 (configuration not stated),8%,7%,-25%,i,i,-12%
O=C(CCn1nc(-c2ccc(Cl)cc2)c2ccccc2c1=O)Nc1ccc(OC(F)(F)F)cc1,x,x,-24%,i,i,u
O=c1c2ccccc2nc(/C=C/c2ccc(Br)cc2)n1CCCO,-28%,u,23µM*,u,i,21µM*
O=C(CCNS(=O)(=O)c1ccc(Br)cc1)N1CCN(c2ccccc2O)CC1,4%,-12%,u,i,i,u
Cc1ccc(Nc2cc(C)nc3nncn23)c(C)c1,x,x,u,i,i,u
O=C(CCCN1C(=O)/C(=C/c2cccs2)SC1=S)NNC(=O)c1ccccc1O,-1%,u,21µM*,u,u,16µM*
O=C(c1cccc(N2C(=O)C3CC=CCC3C2=O)c1)N1CCN(c2ccccc2)CC1 (configuration not stated),-1%,-1%,-2%,23µM*,i,-15%
Cc1cc(C)c(S(=O)(=O)Nc2ccccc2C(=O)N2CCOCC2)c(C)c1,18%,10%,-7%,i,i,-8%
